{"source": "PubChem BioAssay (NCI)", "note": "Where “and” joins values, the source holds several entries; their conditions need not be identical. Identical values can stand only once. This is part of a sample that, as a whole, favours compounds with a hit. Of some 83,000 tested, about 20% had one in any assay.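 96-well plates, one dose, 48 hours. Percent growth reported; active if below 10.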 Calls of active or inactive are those of the source. Starred links: 1 amine or outer side, 2 acyl side, 3 side chain; linkers in the order of their positions; H or OH if unused. Positions of bridges follow the written chain, without caps; N, C: chain ends. Non-standard residues stand in square brackets, D forms with d. Residues, ends and D or L forms follow the SMILES beside them. Chains are numbered I, II in the order given. Actinocin(9to1) = Cc1c2oc3c(C)ccc(C(=O)[*:1])c3nc-2c(C(=O)[*:2])c(N)c1=O; aThr = C[C@H](O)[C@H](N)C(=O)O; NMeV = CN[C@H](C(=O)O)C(C)C; Sar = CNCC(=O)O"}
{"tested_on": "M14 melanoma", "assay": "NCI-60 one-dose screen, 48 h (100 = growth as untreated, 0 = no growth, -100 = all killed)", "settings": "10 µM"}
{"smiles": "CN(C)CCC(=O)c1c[nH]c2ccccc12", "growth": "101% (inactive)"}
{"smiles": "N#C/C(=C1C=C/C(=N\\O)C(Cl)=C\\1)c1ccccc1", "growth": "46% (inactive)"}
{"smiles": "S=c1[nH]nc(Cc2ccccc2)c(=S)[nH]1", "growth": "101% (inactive)"}
{"smiles": "Cc1cnc(/C=N\\NC(N)=S)c2cccc(N)c12", "growth": "-24.7% (active)"}
{"smiles": "CCCCCCCCCCCCCCCCCN", "growth": "104% (inactive)"}
{"smiles": "Cc1cc(NCCCN(C)C)c2ccc3c(ccc4c(NCCCN(C)C)cc(C)nc43)c2n1", "growth": "-82.9% (active)"}
{"smiles": "COc1cc(C(C)(C)C)cc(OC)c1C(O)(c1c(OC)cc(C(C)(C)C)cc1OC)c1c(OC)cc(C(C)(C)C)cc1OC", "growth": "-94.6% (active)"}
{"smiles": "O=c1[nH]cc(F)c(=O)[nH]1", "growth": "64% (inactive) and 28.9% (inactive)"}
{"smiles": "Nc1ccc2cc(Br)c3ccccc3c2c1", "growth": "78.5% (inactive)"}
{"smiles": "BrC/C=C/C[P+](c1ccccc1)(c1ccccc1)c1ccccc1", "growth": "49.9% (inactive)"}
{"smiles": "O=C(/C(=C/c1ccccc1)CBr)c1ccccc1", "growth": "65.8% (inactive)"}
{"tested_on": "HCT-15 colon", "assay": "NCI-60 one-dose screen, 48 h (100 = growth as untreated, 0 = no growth, -100 = all killed)", "settings": "10 µM"}
{"smiles": "CN(C)CCC(=O)c1c[nH]c2ccccc12", "growth": "110% (inactive)"}
{"smiles": "N#C/C(=C1C=C/C(=N\\O)C(Cl)=C\\1)c1ccccc1", "growth": "22.2% (inactive)"}
{"smiles": "S=c1[nH]nc(Cc2ccccc2)c(=S)[nH]1", "growth": "102% (inactive)"}
{"smiles": "Cc1cnc(/C=N\\NC(N)=S)c2cccc(N)c12", "growth": "24.9% (inactive)"}
{"smiles": "CCCCCCCCCCCCCCCCCN", "growth": "104% (inactive)"}
{"smiles": "Cc1cc(NCCCN(C)C)c2ccc3c(ccc4c(NCCCN(C)C)cc(C)nc43)c2n1", "growth": "-34.6% (active)"}
{"smiles": "COc1cc(C(C)(C)C)cc(OC)c1C(O)(c1c(OC)cc(C(C)(C)C)cc1OC)c1c(OC)cc(C(C)(C)C)cc1OC", "growth": "-85.8% (active)"}
{"smiles": "O=c1[nH]cc(F)c(=O)[nH]1", "growth": "48.1% (inactive) and 51.4% (inactive)"}
{"smiles": "Nc1ccc2cc(Br)c3ccccc3c2c1", "growth": "33.2% (inactive)"}
{"smiles": "BrC/C=C/C[P+](c1ccccc1)(c1ccccc1)c1ccccc1", "growth": "37.3% (inactive)"}
{"smiles": "O=C(/C(=C/c1ccccc1)CBr)c1ccccc1", "growth": "47% (inactive)"}
{"smiles": "Cc1c2oc3c(C)ccc(C(=O)N[C@@H]4C(=O)N[C@H](C(C)C)C(=O)N5CCC[C@H]5C(=O)N(C)CC(=O)N(C)[C@@H](C(C)C)C(=O)O[C@H]4C)c3nc-2c(C(=O)N[C@@H]2C(=O)N[C@H](C(C)C)C(=O)N3CCC[C@H]3C(=O)N(C)CC(=O)N(C)[C@@H](C(C)C)C(=O)O[C@H]2C)c(N)c1=O", "note": "(I: [aThr][dV]P[Sar][NMeV] / II: [aThr][dV]P[Sar][NMeV]; ester I:1-I:C, II:1-II:C; linker I:N-II:N via Actinocin(9to1))", "growth": "2.4% (active)"}
{"smiles": "CSc1ccc2c(c1)C(N1CCN(C)CC1)Cc1ccccc1S2", "note": "(stereo not given)", "growth": "10.3% (inactive)"}
{"smiles": "CN1CCN(c2ccc3nc(-c4ccc5nc(-c6ccc(O)cc6)[nH]c5c4)[nH]c3c2)CC1", "growth": "94.3% (inactive)"}
